# How the values were obtained:
# [1] = target: Tumor necrosis factor receptor superfamily member 10B (Homo sapiens) (UniProt O14763); assay: viability loss of caspase-8 NB7 cells with TRAIL – with/without TRAIL, luminescence panel, confirmation (AID 651596); settings: NB7 neuroblastoma + caspase-8, TRAIL sensitization, NB7 Caspase-8, with TRAIL, mean of runs, at 10 µM, stronger effect = higher value
# [2] = as above; settings: NB7 neuroblastoma + caspase-8, without TRAIL, NB7 Caspase-8, without TRAIL, mean of runs, at 10 µM
# [3] = target: Tumor necrosis factor receptor superfamily member 10B (Homo sapiens) (UniProt O14763); assay: compound enhancement of TRAIL-induced cell killing – NB7 cells plus caspase-8, luminescence, panel, dose response (AID 652002); settings: NB7 neuroblastoma +caspase-8, TRAIL sensitization, luminescence viability, NB7+Caspase-8, with TRAIL, run 1; at 12.5 µM (top of the series)
# [4] = target: Tumor necrosis factor receptor superfamily member 10B (Homo sapiens) (UniProt O14763); assay: as above; settings: NB7 neuroblastoma +caspase-8, TRAIL sensitization, luminescence viability, NB7+Caspase-8, with TRAIL, run 2; at 12.5 µM (top of the series)
# [5] = as above; settings: NB7 neuroblastoma +caspase-8, no TRAIL, compound-alone cytotoxicity counter-screen, luminescence viability, NB7+Caspase-8, run 1; at 12.5 µM (top of the series) unless noted
# [6] = as above; settings: NB7 neuroblastoma +caspase-8, no TRAIL, compound-alone cytotoxicity counter-screen, luminescence viability, NB7+Caspase-8, run 2; at 12.5 µM (top of the series) unless noted
# Tumor necrosis factor receptor superfamily member 10B (Homo sapiens), sequence (O14763 whole entry, looked up): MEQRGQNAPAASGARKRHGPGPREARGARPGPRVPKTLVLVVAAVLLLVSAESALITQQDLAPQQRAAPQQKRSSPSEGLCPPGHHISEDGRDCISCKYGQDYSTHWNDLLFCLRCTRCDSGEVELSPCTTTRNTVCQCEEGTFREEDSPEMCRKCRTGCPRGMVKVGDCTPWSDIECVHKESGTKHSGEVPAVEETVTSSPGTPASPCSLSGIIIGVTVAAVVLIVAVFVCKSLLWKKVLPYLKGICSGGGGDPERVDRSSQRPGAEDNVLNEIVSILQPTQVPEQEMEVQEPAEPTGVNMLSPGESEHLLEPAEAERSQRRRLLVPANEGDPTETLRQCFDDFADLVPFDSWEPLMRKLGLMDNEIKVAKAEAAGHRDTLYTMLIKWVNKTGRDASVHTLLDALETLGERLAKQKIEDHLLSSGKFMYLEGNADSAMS
structure (smiles),measurement,setting,value
COC(=O)c1c(NC(=O)COc2ccc(Cl)cc2Cl)sc2c1CC(C)(C)NC2(C)C,activity,[1],98.7%
same,activity,[2],99.3%
CN=c1scc(-c2ccccc2F)n1/N=C(\C)c1cccnc1,activity,[1],54.9%
same,activity,[2],51.2%
COc1ccc(C2C(O)C(c3c[nH]c4ccccc34)=NN2C(=O)CCl)cc1 (configuration not stated),activity,[1],99.2%
same,activity,[2],99.2%
CC1CCc2nc(NC(=O)c3ccco3)sc2C1 (configuration not stated),activity,[1],90.5%
same,activity,[2],89%
Nc1nnnn1/N=C/C(Br)=C/c1ccccc1,activity,[1],68.6%
same,activity,[2],88.8%
CCC(=O)Nc1ccc2oc(-c3cccc(C)c3)nc2c1,activity,[1],57.2%
same,activity,[2],55.7%
COc1ccc(C2CC(c3ccc(Br)cc3)=NN2C(=O)CSC2=NN3CCCC(=O)N=C3S2)cc1 (configuration not stated),activity,[1],95.8%
same,activity,[2],90.9%
Cc1cccc(-n2ncc3c(N4CCOCC4)ncnc32)c1,activity,[1],85.7%
same,activity,[2],88.5%
O=C(Nc1ccccc1)c1cc(C2CCCN(C(=O)C3CC3)C2)on1 (configuration not stated),activity,[1],48.6%
same,activity,[2],32.4%
Cc1ccc(-c2nnc(NC(=O)c3ccco3)o2)c(C)c1,activity,[1],70.7%
same,activity,[2],58.6%
CC1Oc2ccccc2C=C1/C=N/NC(=O)c1ccccc1O (configuration not stated),activity,[1],46.1%
same,activity,[2],44.9%
COn1c(SCc2ccc(Cl)cc2)nc2ccccc2c1=O,activity,[1],67%
same,activity,[2],47.9%
S=c1[nH]ncn1/N=C/c1ccc(N2CCOCC2)cc1,activity,[1],62%
same,activity,[2],59.8%
Cc1ccc(NC(=O)C(=O)Nc2ccccn2)cc1,activity,[1],75.7%
same,activity,[2],71.7%
Cc1scc(C(=O)N/N=C/c2ccsc2)c1C,activity,[1],58.1%
same,activity,[2],63.5%
COc1ccc(Oc2c(Cl)cnn(-c3ccccc3)c2=O)cc1,activity,[1],98.4%
same,activity,[2],94.4%
COc1ccc(C(=O)Nc2ccccc2C(=O)N/N=C/c2ccco2)cc1,activity,[1],87.6%
same,activity,[2],59.1%
O=C(Nc1ccc(Cl)cn1)c1ccc2c(Cl)c3c(nc2c1)CCC3,activity,[1],56.8%
same,activity,[2],56.3%
Cc1ccc(-c2cc(C(=O)N/N=C/c3cccnc3)c3ccccc3n2)cc1C,activity,[1],43.9%
same,activity,[2],35%
CN1CCN(C(=O)C2=NOC3(C2)C(=O)Nc2ccccc23)CC1 (configuration not stated),activity,[1],-0.15%
same,activity,[2],70.2%
Nc1c(C(=O)Nc2nc3ccccc3s2)sc2nc(-c3cccs3)ccc12,activity,[1],97.8%
same,activity,[2],98.7%
C/C(=N\Nc1nc2ccccc2[nH]1)c1cc2ccccc2o1,activity,[1],47.5%
same,activity,[2],43.7%
O=C(CCl)N(c1ccccc1)C1CCCCC1,activity,[1],99.4%
same,activity,[2],99.8%
O=C(Nc1ccccn1)c1sc2cccc(F)c2c1Cl,activity,[1],82.7%
same,activity,[2],76.6%
COc1ccccc1NC(=O)Nc1ccc2c(c1)nnn2C,activity,[1],20.6%
same,activity,[2],7.6%
Cc1ccc(/C=C/C2=NN(C)C(=O)CC2)cc1,activity,[1],46.6%
same,activity,[2],40.1%
CC(C)(C)OC[C@H](NC(=O)c1[nH]cnc1C(=O)Nc1ccccc1F)C(=O)OC(C)(C)C,activity,[1],55.4%
same,activity,[2],59.2%
COc1ccc(NC(=O)c2ccccn2)cc1,activity,[1],75%
same,activity,[2],69.8%
Cc1cccc(NC(=O)c2cc3ccccc3c(=O)o2)n1,activity,[1],60.3%
same,activity,[2],68.3%
CCOc1cccc(C(=O)Nc2ccc3[nH]ncc3c2)c1,activity,[1],61%
same,activity,[2],67%
Cc1ccc2c(c1)-c1nc3ccccc3cc1C2=NC1CCCCC1,activity,[1],49.6%
same,activity,[2],41.6%
same,"activity, % sensitization",[3],26.1%
same,"activity, % sensitization",[4],46.1%
same,"activity, % sensitization",[5],4.61%
same,"activity, % sensitization",[6],-9.3%
O=[N+]([O-])c1c(Nc2ccccc2O)cc(Cl)c2nonc12,activity,[1],63.9%
same,activity,[2],98.3%
Cc1ccsc1/C=N/NC(=O)c1ccc2c(c1)OCCO2,activity,[1],75.9%
same,activity,[2],68.2%
O=C(CNC(=O)c1ccccc1F)N/N=C/c1cc(Br)ccc1OC(=O)/C=C/c1ccco1,activity,[1],3.4%
same,activity,[2],20.8%

# From PubChem BioAssay
